Results taken from PubChem BioAssay AID504843 (Broad Institute, 2011).
Among all 1,200 compounds or so, about 360 (30%) were called active. Not all results are given here. Measured potencies and affinities stand elsewhere. A number with no mark means an inactive call. No rule for the calls is given here.

Assay: bacterial growth inhibition, dose response, counter-screen, BacTiter-Glo luminescence, cherry-picked samples (AID 504843);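 also: growth measured after 8 h incubation at 30 °C; 0% = median of sample compound wells and -100% = antibiotic control wells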
Conditions: BacTiter-Glo ATP luminescence; series mostly up to 15 µM; activity change, negative = inhibition: at the top concentration

| SMILES | activity change, negative = inhibition [%] |
| --- | --- |
| Cc1ccc(OCCOCCNC(C)(C)C)c([N+](=O)[O-])c1 | 13.6 |
| N#Cc1ccccc1CSc1ccccn1 | -0.492 |
| CC(CN1CCOCC1)(NS(=O)(=O)c1ccccc1)c1ccccc1 (centres undefined) | -7.28 |
| O=C(CNC1CCCCC1)Nc1cc(S(=O)(=O)N2CCOCC2)ccc1Cl | 11.2 |
| O=C(CNC1CCCCCC1)Nc1ccccc1N1CCCCC1 | 2.03 |
| O=C(NCCOC(=O)c1cccs1)c1cccnc1 | -11.1 |
| COc1ccc(OC)c(-n2c(SCC(=O)N3CCc4ccccc43)nc3c(c2=O)SCC3)c1 | -3.67 |
| Fc1cccc(NC(=S)NCCCN2CCOCC2)c1 | 17.8 |
| O=C(Cn1nc(C(=O)O)c2ccccc2c1=O)NCc1ccco1 | 16.7 |
| O=C1CCCN1Cc1ccccc1 | 1.89 |
| N#C/C(=C(/O)CN1CCN(c2ccccc2F)CC1)c1nc(-c2ccc(Cl)cc2)cs1 | -2.75 |
| C[C@@H]1CN([C@H](C)CO)C(=O)c2cc(NS(=O)(=O)c3cccs3)ccc2O[C@H]1CN(C)Cc1ccccc1 | 16.7 |
| COc1cc(/C=N/NC(=O)c2ccccn2)ccc1OC(=O)c1ccc(Br)cc1 | -2.98 |
| C(=N\Nc1ccccn1)/c1ccc(N2CCOCC2)cc1 | -20.3 |
| Cn1c(Cn2c(=O)sc3ccccc32)nnc1SCc1ccccc1F | -14.5 |
| CCCCCCc1ccc(N2C[C@H](Cc3ccccc3)[C@@H](CC(=O)NCc3ccc(OC)cc3)C2=O)cc1 | 5.21 |
| CCCC(=O)c1c[nH]c(C(=O)N2CCOCC2)c1 | -14.1 |
| CCCNC(=O)COc1coc(CN2CCN(c3ccccc3F)CC2)cc1=O | 6.92 |
| CCCc1[nH]nc2c1C(c1ccc(OC(=O)c3ccco3)cc1)C(C#N)=C(N)O2 (centres undefined) | 6.6 |
| CC(=O)c1ccc([C@H]2C[C@@]34CN(C(=O)OC(C)(C)C)S(=O)(=O)[C@H]3C[C@H]2O4)cc1 | 17 |
| CCOC(=O)CSc1nnc(CNC(=O)c2ccc([N+](=O)[O-])cc2)n1C | -4.14 |
| NC(=O)c1cc2ccc(O)cc2oc1=Nc1ccccc1 | 0.396 |
| Cc1ccc(NCc2nnc3n2CCCCC3)c(C)c1 | 5 |
| C[C@H](NS(=O)(=O)c1ccc(Cl)c(Cl)c1)C(=O)OCc1cc(=O)n2cc(Br)ccc2n1 | 2.78 |
| COc1ccc(NS(=O)(=O)c2cc(NC(=O)CCc3ccc(OC)c(OC)c3)ccc2N2CCOCC2)cc1 | -7.67 |
| Cc1ccc(NC(=S)NC(=O)c2ccc(F)cc2)cc1S(=O)(=O)Nc1ccccc1Cl | 13.8 |
| CCOC(=O)c1c(NC(NC(C)=O)C(Cl)(Cl)Cl)sc(C(C)=O)c1C (centres undefined) | -8.99 |
| OCc1ccnc2c(O)cccc12 | 17.6 |
| CCOC(=O)/C(C#N)=C/c1ccc(OCC(=O)Nc2ccccc2)c(OC)c1 | -1.9 |
